Data taken from PubChem BioAssay AID1159580 (chemical genetic matrix, 2015).
The whole screen tested about 5,500 compounds, of which about 2,000 (36%) were called active. Not shown: some 18% with an inconclusive outcome. No stated cut-off is given here; in the data, active means normalized growth mostly below about 0.91 (no sharp cut-off); inconclusive means no clear call, values can overlap the other calls; inactive means mostly above about 0.92. The list shows a part of the results.

Assay: chemical genetic growth profiling, strain panel (AID 1159580);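 further: tested at 20 µM; growth read once vehicle control cultures reached saturation at 30 °C; 1 = growth at the plate median or of vehicle wells; lower values mean less growth of the strain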
Conditions: growth OD

Measured: normalized growth

NC(=O)c1cc[n+](CC2=C(C(=O)O)N3C(=O)C(NC(=O)C(c4ccccc4)S(=O)(=O)[O-])C3SC2)cc1 (stereo not given)
inactive: S. cerevisiae deletion strains, locus YJR066W, strain TOR1, active compounds read low 1 | S. cerevisiae deletion strains, locus YKL009W, strain mrt4, active compounds read low 0.991 | S. cerevisiae deletion strains, locus YKL068W, active compounds read low 0.992 | S. cerevisiae deletion strains, locus YKL085W, strain MDH1 (second series), active compounds read low 0.987 | S. cerevisiae deletion strains, locus YKL085W, strain MDH1, active compounds read low 0.987 | S. cerevisiae deletion strains, locus YKL160W, strain elf1, active compounds read low 0.967 | S. cerevisiae deletion strains, locus YKL190W, strain CNB1, active compounds read low 0.996 | S. cerevisiae deletion strains, locus YKR001C, strain vps1, active compounds read low 0.993 | S. cerevisiae deletion strains, locus YKR026C, strain gcn3, active compounds read low 0.96 | S. cerevisiae deletion strains, locus YKR091W, strain srl3, active compounds read low 1.01 | S. cerevisiae deletion strains, locus YLL001W, strain dnm1, active compounds read low 0.961 | S. cerevisiae deletion strains, locus YLL026W, active compounds read low 0.999 | S. cerevisiae deletion strains, locus YLL041C, strain sdh2, active compounds read low 0.978 | S. cerevisiae deletion strains, locus YLR027C, strain aat2, active compounds read low 0.982 | S. cerevisiae deletion strains, locus YLR039C, strain RIC1, active compounds read low 0.986 | S. cerevisiae deletion strains, locus YLR058C, strain SHM2, active compounds read low 0.987 | S. cerevisiae deletion strains, locus YLR102C, strain apc9, active compounds read low 0.992 | S. cerevisiae deletion strains, locus YLR113W, strain HOG1, active compounds read low 1.09 | S. cerevisiae deletion strains, locus YLR221C, strain rsa3, active compounds read low 0.991 | S. cerevisiae deletion strains, locus YLR258W, strain gsy2, active compounds read low 1.01 | S. cerevisiae deletion strains, locus YLR262C, strain YPT6 (second series), active compounds read low 0.983 | S. cerevisiae deletion strains, locus YLR262C, strain YPT6, active compounds read low 0.945 | S. cerevisiae deletion strains, locus YLR268W, strain sec22, active compounds read low 0.981 | S. cerevisiae deletion strains, locus YLR320W, strain mms22, active compounds read low 1.01 | S. cerevisiae deletion strains, locus YLR330W, strain CHS5, active compounds read low 0.982 | S. cerevisiae deletion strains, locus YLR342W, strain FKS1 (second series), active compounds read low 0.959 | S. cerevisiae deletion strains, locus YLR342W, strain FKS1, active compounds read low 0.973 | S. cerevisiae deletion strains, locus YLR357W, strain rsc2, active compounds read low 0.965 | S. cerevisiae deletion strains, locus YLR370C, strain arc18, active compounds read low 1 | S. cerevisiae deletion strains, locus YLR371W, strain rom2, active compounds read low 0.987 | S. cerevisiae deletion strains, locus YLR384C, strain iki3, active compounds read low 0.984 | S. cerevisiae deletion strains, locus YLR418C, strain cdc73, active compounds read low 0.972 | S. cerevisiae deletion strains, locus YML016C, strain PPZ1, active compounds read low 0.982 | S. cerevisiae deletion strains, locus YML032C, strain rad52, active compounds read low 0.989 | S. cerevisiae deletion strains, locus YML120C, strain ndi1, active compounds read low 0.986 | S. cerevisiae deletion strains, locus YML124C, strain tub3, active compounds read low 0.982 | S. cerevisiae deletion strains, locus YMR058W, strain fet3, active compounds read low 0.998 | S. cerevisiae deletion strains, locus YMR078C, strain ctf18, active compounds read low 0.989 | S. cerevisiae deletion strains, locus YMR125W, strain sto1, active compounds read low 0.971 | S. cerevisiae deletion strains, locus YMR129W, active compounds read low 1.01 | S. cerevisiae deletion strains, locus YMR205C, strain PFK2, active compounds read low 1 | S. cerevisiae deletion strains, locus YMR223W, strain ubp8, active compounds read low 0.974 | S. cerevisiae deletion strains, locus YMR231W, strain pep5, active compounds read low 1 | S. cerevisiae deletion strains, locus YMR307W, strain GAS1, active compounds read low 0.883 | S. cerevisiae deletion strains, locus YNL067W, strain RPL9B, active compounds read low 1.02 | S. cerevisiae deletion strains, locus YNL071W, strain lat1, active compounds read low 1.01 | S. cerevisiae deletion strains, locus YNL153C, strain GIM3, active compounds read low 1.04 | S. cerevisiae deletion strains, locus YNL183C, strain NPR1, active compounds read low 0.999 | S. cerevisiae deletion strains, locus YNL209W, strain ssb2, active compounds read low 1.01 | S. cerevisiae deletion strains, locus YNL233W, strain BNI4, active compounds read low 1.01 | S. cerevisiae deletion strains, locus YNL248C, strain rpa49, active compounds read low 0.987 | S. cerevisiae deletion strains, locus YNL250W, strain rad50, active compounds read low 0.975 | S. cerevisiae deletion strains, locus YNL271C, strain bni1, active compounds read low 0.985 | S. cerevisiae deletion strains, locus YNL298W, strain CLA4, active compounds read low 0.988 | S. cerevisiae deletion strains, locus YNL307C, strain MCK1, active compounds read low 0.987 | S. cerevisiae deletion strains, locus YNL322C, strain KRE1 (second series), active compounds read low 0.994 | S. cerevisiae deletion strains, locus YNL322C, strain KRE1, active compounds read low 0.993 | S. cerevisiae deletion strains, locus YNR049C, strain mso1, active compounds read low 0.986 | S. cerevisiae deletion strains, locus YNR052C, strain pop2, active compounds read low 0.991 | S. cerevisiae deletion strains, locus YOL006C, strain TOP1, active compounds read low 1.02 | S. cerevisiae deletion strains, locus YOL012C, strain htz1 1.88 | S. cerevisiae deletion strains, locus YOL147C, strain pex11, active compounds read low 0.983 | S. cerevisiae deletion strains, locus YOR001W, strain rrp6, active compounds read low 0.985 | S. cerevisiae deletion strains, locus YOR061W, strain CKA2, active compounds read low 0.985 | S. cerevisiae deletion strains, locus YOR069W, strain VPS5, active compounds read low 0.987 | S. cerevisiae deletion strains, locus YOR070C, strain gyp1, active compounds read low 1.01 | S. cerevisiae deletion strains, locus YOR080W, strain dia2, active compounds read low 0.982 | S. cerevisiae deletion strains, locus YOR083W, strain WHI5, active compounds read low 0.985 | S. cerevisiae deletion strains, locus YOR106W, strain vam3, active compounds read low 0.992 | S. cerevisiae deletion strains, locus YOR136W, strain idh2, active compounds read low 0.998 | S. cerevisiae deletion strains, locus YOR144C, strain elg1, active compounds read low 0.991 | S. cerevisiae deletion strains, locus YOR184W, strain ser1, active compounds read low 0.98 | S. cerevisiae deletion strains, locus YOR231W, strain MKK1, active compounds read low 1.09 | S. cerevisiae deletion strains, locus YOR265W, strain rbl2, active compounds read low 1 | S. cerevisiae deletion strains, locus YOR270C, strain vph1, active compounds read low 0.93 | S. cerevisiae deletion strains, locus YOR290C, strain snf2, active compounds read low 0.998 | S. cerevisiae deletion strains, locus YOR316C, strain cot1, active compounds read low 0.994 | S. cerevisiae deletion strains, locus YPL051W, strain arl3, active compounds read low 0.987 | S. cerevisiae deletion strains, locus YPL055C, strain LGE1, active compounds read low 1.06 | S. cerevisiae deletion strains, locus YPL078C, strain atp4, active compounds read low 0.962 | S. cerevisiae deletion strains, locus YPL106C, strain sse1, active compounds read low 1.02 | S. cerevisiae deletion strains, locus YPL240C, strain hsp82, active compounds read low 0.987 | S. cerevisiae deletion strains, locus YPL241C, strain CIN2, active compounds read low 0.991 | S. cerevisiae deletion strains, locus YPL256C, strain CLN2, active compounds read low 1.07 | S. cerevisiae deletion strains, locus YPR119W, strain clb2, active compounds read low 0.995 | S. cerevisiae deletion strains, locus YPR141C, strain kar3, active compounds read low 0.98 | S. cerevisiae deletion strains, locus YPR163C, strain tif3, active compounds read low 0.987 | S. cerevisiae deletion strains, locus YPR167C, strain met16, active compounds read low 0.981 | S. cerevisiae deletion strains, strain wtn01, active compounds read low 0.981 | S. cerevisiae strains, strain wild type, active compounds read low 0.995
